# Hits are enriched below; roughly 19% of the tested compounds scored in any of these assays.
# HepG2 tox: kills HepG2 cells in TGF-b inhibitor counter-screen; HepG2 CAGA-GFP viability, ATP luminescence, 18 h; Potency, µM (titrated, usually from 46.1 µM), for inactives: at the top dose activity change, negative = cytotoxicity, most hits filed as cytotoxic; 410,000 compounds, 0.76% hits; further: potency means the concentration at half of the fitted maximal effect
#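 CellTiter-Glo luminescence gave cytotoxicity after 18 hours at 37 degrees C. The cells were HepG2 CAGA-GFP in 1% FBS DMEM, stimulated with 500 pg/mL TGF-beta after compound addition. %Activity was normalised to no-cell wells (complete cell-killing) and DMSO (no toxicity), and curves were fitted and classified.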
# S-ASM inh: human S-ASM enzyme inhibition | P17405 | 340,000 compounds, 0.006% hits | Potency, µM (doses to about 57.5 µM), inactives show at the top dose activity change, negative = inhibition, hits mostly inhibitors | placental ASM, HMU-PC fluorogenic substrate, 60 min; further: potency means the concentration at half of the fitted maximal effect
# Target sequence (P17405 47-631 limits assumed): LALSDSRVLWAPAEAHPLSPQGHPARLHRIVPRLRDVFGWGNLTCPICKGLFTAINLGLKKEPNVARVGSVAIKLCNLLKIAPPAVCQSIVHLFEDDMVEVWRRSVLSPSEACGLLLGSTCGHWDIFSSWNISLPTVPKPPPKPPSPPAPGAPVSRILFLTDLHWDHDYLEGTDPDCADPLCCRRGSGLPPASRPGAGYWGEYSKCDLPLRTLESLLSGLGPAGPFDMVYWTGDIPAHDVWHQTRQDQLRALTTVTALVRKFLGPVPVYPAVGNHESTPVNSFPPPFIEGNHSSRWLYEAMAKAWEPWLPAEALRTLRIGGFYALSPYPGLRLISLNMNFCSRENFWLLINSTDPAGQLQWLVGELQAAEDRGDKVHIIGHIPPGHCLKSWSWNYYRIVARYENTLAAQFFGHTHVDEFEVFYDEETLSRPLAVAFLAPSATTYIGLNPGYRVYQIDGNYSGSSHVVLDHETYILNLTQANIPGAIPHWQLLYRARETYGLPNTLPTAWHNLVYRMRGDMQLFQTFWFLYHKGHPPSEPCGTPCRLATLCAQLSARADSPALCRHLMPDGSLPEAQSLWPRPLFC
#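 Fluorogenic HMU-PC substrate (9 uM final) is turned over by placental ASM in 60 min at 37 C after a 10 min compound preincubation. Reaction ended by alkaline stop (pH 10), with fluorescence read at 386/447 nm.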
# TDP1 cell noCPT: qHTS for Inhibitors of human tyrosyl-DNA phosphodiesterase 1 (TDP1): qHTS in cells in absence of CPT | DT40 Tdp1-/- hTDP1 cells, no CPT, ATP luminescence, 48 h | Potency, µM (series often up to 46.2 µM), inactives show at the highest dose activity change, negative = growth inhibition, hits mostly inhibitors | 420,000 compounds, 15% hits; further: potency means the concentration at half of the fitted maximal effect; on the % scale 0 is the no-effect control and ±100 the full control effect; nearly all actives have a fitted effect of over 55% in size
#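 DT40 Tdp1-/-;hTDP1 cells, no CPT (DMSO vehicle only), 400 cells/well; compounds pin-transferred; ≥48 hr, 37 °C; CellTiter-Glo 30 min RT dark, luminescence read.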
# TDP1 cell CPT: growth inhibition of DT40 Tdp1-/-;hTDP1 cells with camptothecin (screen for TDP1 inhibitors); chicken DT40 Tdp1-/-;hTDP1 cells + 20 nM CPT, ATP luminescence, 48 h; Potency, µM (titrated, usually from 46.2 µM), for the others: at the highest dose activity change, negative = growth inhibition, hits mostly inhibitors; 420,000 compounds, 12% hits; AID 686979; further: potency means the concentration at half of the fitted maximal effect; on the % scale 0 is the no-effect control and ±100 the full control effect; nearly all actives have a fitted effect of over 55% in size
#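 Cell growth measured by CellTiter-Glo luminescence after a minimum 48 h, 37 C compound exposure with 20 nM CPT in Tdp1-knockout DT40 cells stably expressing hTDP1, seeded 400/well; qHTS titration format.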
# TGFb SMAD3 inh: blocks TGF-b signaling. HepG2 CAGA-GFP TGF-b/SMAD3 reporter, GFP fluorescence, 18 h; TGF-beta stimulated, 500 pg/mL final. Potency, µM (doses to about 46.1 µM), without a hit: at the highest dose activity, negative = inhibition, usual class: inhibitors. 410,000 compounds, 1.2% hits. AID 588855; further: potency means the concentration at half of the fitted maximal effect; on the % scale 0 is the no-effect control and ±100 the full control effect; nearly all actives have a fitted effect of over 65% in size
#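 Inhibition was scored as loss of TGF-beta-induced (500 pg/mL final, 18 hours, 37 degrees C) GFP in HEPG2 cells carrying a CAGA-GFP reporter, in DMEM with 1% FBS. Well GFP was summed per cell; Activity was normalised to unstimulated and stimulated DMSO wells, then concentration-response fitting.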
# IL1B secr inh: inhibitors of inflammasome signaling (IL-1 beta secretion); activity change, % at 57.5 µM; THP-1 LPS/ATP IL-1B secretion, AlphaLISA, 16 h; hits give low values; 360,000 compounds, 4.7% hits; in the data active means activity change below about -50%; inconclusive means mostly about -30% to -49%; further: on the % scale 0 is the no-effect control and ±100 the full control effect
#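 THP-1 cells pretreated 1 hr with compounds (up to 57.5 uM final), then stimulated with LPS (250 ng/mL final) plus ATP (1.25 mM final); secreted IL-1B measured by AlphaLISA after 16 hr, decreased signal indicating inhibition.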
# * marks the source's active call; other numbers are inactive results; ? = inconclusive; · = no result given; [ ] = dose if it differs, or a comment. Unless noted, the call rests on the fitted dose curve; in most records, active means well fitted curve in the direction sought with a large enough effect; inconclusive means small, poorly fitted or top-dose-only effect, or another doubt; inactive means no such curve, though single readings can be large; an effect the other way counts as inactive or inconclusive.
SMILES,HepG2 tox,S-ASM inh,TDP1 cell noCPT,TDP1 cell CPT,TGFb SMAD3 inh,IL1B secr inh
COc1ccc(N2CCN(C(=O)NC34CC5CC(CC(C5)C3)C4)CC2)cc1,-6.6%,-1.3%,23.1µM*,?,38.3%,38.6
COc1ccc(N(C)C(=O)C2CCCN2S(=O)(=O)c2cccc3nsnc23)c(OC)c1 (configuration not stated),-8.1%,2.4%,-17.0%,-12.6%,3.9%,-27.2
CCC(=O)Nc1cccc(C(=O)/C=C/c2ccc(F)cc2)c1,14.1µM*,-1.3%,2.59µM*,4.61µM*,20µM*,-80.1*
O=C(N/N=C/c1cc([N+](=O)[O-])ccc1O)c1ccncc1,-10.2%,-2.0%,?,?,-19.4%,141.8
CCN1C(=O)[C@H]2[C@@H](c3ccc(OC)cc3)N[C@]3(CCCN(Cc4ccc(Br)cc4)C3=O)[C@H]2C1=O,5.0%,·,25.9µM*,-8.2%,3.8%,32.6
O=C(NC1CCCCC1)C(c1cccs1)N(Cc1cccs1)C(=O)c1cccs1 (configuration not stated),-1.9%,-7.8%,16.4µM*,18.4µM*,-12.9%,-66.4*
CNCc1c(OCc2ccccc2)ccc2ccccc12,-44.5%,-3.3%,?,?,-27.4%,-85.9*
C[C@]12c3[nH]c4ccccc4c3CCN1C(=O)C(CC(=O)NCCC1=CCCCC1)C[C@@H]2C(=O)N1CCCCC1 (some centres not stated),-3.5%,-1.3%,-23.2%,-5.2%,2.6%,31.6
Cc1cccc(Oc2nc(-c3ccccn3)nc3ccccc23)c1,11.2µM*,-0.8%,1.03µM*,1.16µM*,?,-99.2*
COc1ccc(NC(=O)c2c(C)oc3ccc(O)c(CN4CCCC4)c23)cc1Cl,-7.4%,·,?,?,0.3%,·
c1ccc(-c2cnnc3ccccc23)cc1,0.0%,-1.2%,?,-28.6%,?,10.9
Cn1c(=O)c2cc(NC(=O)NCc3ccc(F)cc3)ccc2n1C/C=C/c1ccccc1,-21.1%,·,9.2µM*,8.2µM*,0.0%,62.6
CNC[C@@H]1Oc2ccc(NC(=O)Nc3c(C)noc3C)cc2CC(=O)N([C@H](C)CO)C[C@H]1C,1.1%,-3.5%,6.1%,-17.8%,0.3%,18.9
CCOC(=O)c1ccc(-c2ccc(-c3cc(=O)oc4cc(OC)c(OC)c(OC)c34)cc2)cc1,-30.5%,-5.2%,18.4µM*,18.4µM*,-5.6%,5.6
COc1cccc2c(=O)cc(C)n(CC(=O)Nc3cccc(C)c3)c12,-16.9%,-0.9%,18.4µM*,?,-21.4%,8.0
COc1ccc(Cl)cc1NS(=O)(=O)c1c(C)nc2sccn2c1=O,-2.1%,9.0%,-6.3%,-0.4%,1.4%,-9.4
FC(F)(F)C(F)(F)C(F)(F)c1nc2nc(Cl)c(Cl)nc2[nH]1,-39.2%,·,16.4µM*,?,-0.9%,26.7
N#CC(C#N)=Cc1ccc(NC(=O)c2ccc(Br)cc2)cc1,-11.7%,10.5%,16.4µM*,20.6µM*,-6.0%,?
Cc1ccc(C)c(N2CCN(C(=O)C3CCN(c4nc(-c5ccc(C(C)C)cc5)no4)CC3)CC2)c1,-24.7%,·,10.3µM*,?,-32.0%,·
COc1ccc(Nc2cc(C)nc(-n3nc(C)cc3C)n2)cc1Cl,-37.9%,·,0.146µM*,0.366µM*,?,·
CCN1C(=NCCOC)N[C@@H](CCc2ccccc2)[C@H](C(=O)OC)[C@H]1C,0.9%,2.0%,-3.3%,-3.0%,-0.8%,11.5
Cc1cc(Cl)ccc1NC(=S)NCC(C)C,-20.3%,10.2%,29.1µM*,?,?,-4.2
Cc1c(Cl)cccc1NC(=O)CSc1nc(=O)[nH]c2c1CCCC2,-10.6%,·,20.6µM*,20.6µM*,?,·
CN(C)c1ccc(-c2ccc3ncnc(N4CCNCC4)c3c2)cc1,·,·,?,-6.4%,·,·
COc1cc2oc(=O)cc(-c3ccc(-c4ccc(N(C)C)cc4)cc3)c2c(OC)c1OC,-26.0%,37.8%,?,?,7.0%,12.9
SMILES,HepG2 tox,S-ASM inh,TDP1 cell noCPT,TDP1 cell CPT,TGFb SMAD3 inh,IL1B secr inh
Cc1ccc(C2=NN(S(=O)(=O)c3ccccc3)C(c3ccccc3O)C2)cc1 (configuration not stated),-113.2%,-17.7%,?,?,-0.6%,0.0
COC(=O)C[C@@H]1C=C[C@@H](NC(=O)CN(C)C)[C@@H](CO)O1,·,·,0.6%,1.3%,·,18.7
Cc1cccc(-c2nc(Cn3c(SCc4cccc(C(F)(F)F)c4)nc4ccncc43)c(C)o2)c1,-40.6%,·,?,14.6µM*,?,·
CC(=O)c1ccc(N/C=C/C(=O)c2ccc(Br)cc2)cc1,13.1%,112.1%,-5.1%,-10.4%,0.1%,-2.3
CCO[C@@H]1OC(C(=O)N2CCN(Cc3ccccc3)CC2)=C[C@H](c2ccc(Br)cc2)[C@H]1CCCO,-3.6%,1.9%,23.1µM*,?,-25.9%,-22.2
COc1ccc(S(=O)(=O)N(CCO)c2ccccc2CN(C)C/C=C/c2ccc(Cl)cc2)cc1,·,·,14.6µM*,11.6µM*,·,·
Cn1c(SCCCC(=O)c2ccc(F)cc2)nnc1-c1ccncc1,2.7%,2.8%,?,?,3.3%,22.0
Cc1cc2c(cc1C)N[C@]1(C[C@H]3CCCC(=O)N4CC[C@@H](C1)[C@@H]34)C(=NCc1ccccc1)N2,-14.7%,·,11.2µM*,11.2µM*,-20.7%,·
CC(C)NC(=O)NC(=O)CSc1nnc(COc2ccccc2F)n1C(C)C1CC2CCC1C2 (configuration not stated),-106.2%,-24.0%,10µM*,10µM*,?,-52.4*
C/C(=N\NC(=O)c1cc(-c2ccc(C)s2)nc2ccccc12)c1cccnc1,0.2%,283.5%,?,11.6µM*,1.0%,-53.4*
CON(C)c1nc(OCCNC(=O)OCc2ccc(Cl)cc2Cl)nc(N(C)C)n1,-32.2%,0.1%,8.2µM*,16.4µM*,-7.1%,44.5
O=c1c2c3c(sc2nc2n1CCCC2)CCC3,-33.8%,-2.4%,-12.1%,-7.1%,-3.0%,-13.0
Cc1cccc2c(N3CCCC3)nc(CNS(=O)(=O)c3ccccc3Cl)nc12,·,·,-29.0%,-13.5%[9.04 µM],·,·
CCOC(=O)c1ccc(N2C(=O)c3n[nH]c(-c4ccco4)c3C2c2ccccc2OC)cc1 (configuration not stated),5.01µM*,·,6.51µM*,18.4µM*,?,·
C=CC[N+]1(CC(=O)NCc2ccc(NC(C)=O)cc2)CCOCC1,6.0%,3.3%,7.2%,3.5%,7.0%,15.8
COc1ccc(-c2nc(Cn3c(SCc4cccc(F)c4)nc4ccncc43)c(C)o2)cc1OC,-32.9%,-6.2%,?,?,-42.0%,?
COc1ccc(CNC(=O)C2CCN(Cc3nc(-c4ccc(OC)c(OC)c4)oc3C)CC2)cc1,-24.1%,·,?,?,?,·
